Test results from PubChem BioAssay AID588852 (The Scripps Research Institute Molecular Screening Center, 2011).
The whole screen tested about 360,000 compounds, of which about 4,600 (1.3%) were called active.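 Rule for the calls: active = percent inhibition above its own plate's cutoff, namely the mean of that plate's compound wells plus 3 SD; inactive = the rest.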 Only a selection was taken, and actives are over-represented in it overall.

These compounds were tested against Muscarinic acetylcholine receptor M1 (Homo sapiens) (UniProt P11229) (assay: human M1 muscarinic receptor antagonists, primary screen, CHO-K1 cells, Fluo-8 calcium fluorescence, 1536-well (AID 588852;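 note: peak over basal fluorescence ratio during 140 s after agonist addition; 0% = ACh EC80 plus DMSO and 100% = DMSO alone without agonist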)). Settings: CHO-K1 hM1, Fluo-8 calcium fluorescence, ACh EC80 antagonist; at 3 µM; stronger effect = higher value.
Chain of Muscarinic acetylcholine receptor M1 (Homo sapiens) (P11229 whole entry, looked up): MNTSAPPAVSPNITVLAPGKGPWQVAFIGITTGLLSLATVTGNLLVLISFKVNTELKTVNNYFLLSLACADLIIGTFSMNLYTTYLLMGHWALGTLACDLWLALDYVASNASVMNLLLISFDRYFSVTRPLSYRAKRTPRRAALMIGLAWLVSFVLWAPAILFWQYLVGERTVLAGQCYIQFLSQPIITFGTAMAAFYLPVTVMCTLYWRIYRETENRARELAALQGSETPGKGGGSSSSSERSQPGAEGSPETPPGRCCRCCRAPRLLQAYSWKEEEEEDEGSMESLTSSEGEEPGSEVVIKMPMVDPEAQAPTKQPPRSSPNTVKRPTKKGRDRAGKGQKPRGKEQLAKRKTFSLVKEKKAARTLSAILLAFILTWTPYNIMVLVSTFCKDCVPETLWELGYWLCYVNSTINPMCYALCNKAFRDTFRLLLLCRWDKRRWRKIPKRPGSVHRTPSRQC
Cc1ccc(CN2CCCC(C(=O)c3ccc4c(c3)OCO4)C2)cc1C (stereo not given) was tested, and the inhibition was 84.4% (active). COC(=O)C1=C(c2ccccc2OCc2ccccc2)C[C@@H]2CC[C@H]1N2C(=O)NCc1ccc(OC)cc1 was tested, and the inhibition was 18.3% (inactive). With COc1ccc(-c2nc(CS(=O)CC(=O)N3CCC4(CC3)OCCO4)c(C)o2)cc1 (stereo not given) the inhibition was -12.6% (inactive). CCCC[N+]1(C)C2CC(OC(=O)C(CO)c3ccccc3)CC1C1OC12 (stereo not given) was tested, and the inhibition was 85.3% (active). Cc1nn(Cc2ccccc2Cl)c(Cl)c1C(=O)OC(C(=O)NC(N)=O)C(C)C (stereo not given) was tested, and the inhibition was -7.79% (inactive). For C=CCN1C(=O)NC(=O)/C(=C/c2ccc(OCC(=O)Nc3ccc(C)cc3)cc2)C1=O, the inhibition was -8.3% (inactive). In the case of CCn1cc(CN2CCCC(C(=O)c3cccc(C(F)(F)F)c3)C2)cn1 (stereo not given), the inhibition is reported as 30.8% (inactive). For O=c1[nH]c2ccccc2n1C1CCN(C(c2ccnc3ccccc23)c2nnnn2Cc2ccccc2)CC1 (stereo not given), the inhibition was 4.78% (inactive). With CC12CCC3C(CCC4CC(=O)CCC43C)C1CC(=NO)C2=O (stereo not given) the inhibition was -2.57% (inactive). With CSc1ccc(C(=O)C2CCCN(Cc3ccn[nH]3)C2)cc1 (stereo not given) the inhibition was 62.7% (active). With Cc1ccc2c(c1)C1CN(C)CCC1N2C(=O)Cn1nnc(-c2ccccc2F)n1 (stereo not given) the inhibition was 5.84% (inactive). With CCOC(=O)C1SC2(C(F)(F)C(F)F)CC1(O)c1c(c(OC)c3occc3c1OC)O2 (stereo not given) the inhibition was 46.3% (active). With COc1cccc(C(=O)N2C[C@H]3C[C@@H](C2)c2cccc(=O)n2C3)c1 the inhibition was -17.6% (inactive). With S=C(NCCc1ccccc1)N1Cc2cc(N3CCOCC3)ccc2-n2nncc2C1 the inhibition was -7.43% (inactive). CCOc1ccc(CN(CCCl)CCCl)cc1C(=O)OC was tested, and the inhibition was -7.91% (inactive). CC(=O)NCC1=C(c2ccc3ccccc3c2)C[C@@H]2CC[C@H]1N2Cc1ccco1 was tested, and the inhibition was -9.51% (inactive). CSCCC(c1nnnn1C(C)(C)C)N1CCC(n2c(=O)[nH]c3ccccc32)CC1 (stereo not given) was tested, and the inhibition was -5.89% (inactive). For O=C(Nc1cccc(OC(=O)N2CCCCC2)c1)N1CCOCC1, the inhibition was 12.4% (inactive). For CCOC(=O)C1(c2ccccc2)CCN(CC(O)c2ccc(NC(C)=O)cc2)CC1 (stereo not given), the inhibition was -8.72% (inactive). For Cn1c(O)c(C(=Nc2ccc(F)cc2)c2ccccc2)c(=O)n(C)c1=O, the inhibition was -7.87% (inactive). In the case of COc1cccc(C(c2nnnn2-c2ccc3c(c2)OCCO3)N2CCC3(CC2)C(=O)NCN3c2ccccc2)c1OC (stereo not given), the inhibition is reported as -16.2% (inactive). COc1ccc(C2NCc3ccc4c(c3-n3cccc32)OCO4)cc1OC (stereo not given) was tested, and the inhibition was -9.71% (inactive). In the case of COc1cc(C(=O)N2Cc3ccc(Br)cc3-n3nncc3C2)cc(OC)c1OC, the inhibition is reported as 1.07% (inactive). With COC(=O)C(c1ccccc1)N1CCCCCC1 (stereo not given) the inhibition was -0.1% (inactive). COC(=O)CN1C(=O)C2(C(C(=O)OC)=C(N)Oc3ccccc32)C2=C1CC(C)(C)CC2=O (stereo not given) was tested, and the inhibition was -6.88% (inactive). For COc1cccc(CN2CCCC(C(=O)c3ccccc3SC)C2)c1O (stereo not given), the inhibition was 23.3% (inactive). In the case of COC(=O)C1=C(c2ccc(-c3ccccc3)c(F)c2)C[C@@H]2CC[C@H]1N2C(=O)NCc1ccc(F)cc1, the inhibition is reported as 1.14% (inactive). For CCOC(=O)CNC(=O)N1Cc2cc(N3CCCCC3)ccc2-n2nncc2C1, the inhibition was -0.57% (inactive). In the case of CC(C(=O)Nc1ccc(Cl)cc1Cl)N1CC=C(c2ccccc2)CC1 (stereo not given), the inhibition is reported as 18.7% (inactive). O=C(c1cc2nc(-c3ccccc3)cc(-c3ccccc3)n2n1)N1CCC2(CC1)OCCO2 was tested, and the inhibition was -31% (inactive). With CC(C)Oc1cccc(C(=O)C2CCCN(C3CCOCC3)C2)c1 (stereo not given) the inhibition was 62.5% (active). In the case of CSc1nc2ccc(C)cc2c(=O)n1-c1cccnc1, the inhibition is reported as -6.09% (inactive). In the case of O=C(COc1ccc2ccccc2c1)N1CCN(Cc2ccncc2)CC1, the inhibition is reported as 14.5% (inactive). In the case of CC(C)Nc1nc(Cl)nc(NC(C)C)n1, the inhibition is reported as -4.88% (inactive). With c1ccc(CCN2CCC3(CC2)OCCO3)cc1 the inhibition was -10% (inactive). With O=C(N/N=C/c1c(O)n(C2CC2)c(=S)[nH]c1=O)c1ccccc1 the inhibition was -8.31% (inactive). For COc1ccc(-n2nnnc2C(c2cccc3ccccc23)N2CCC(n3c(=O)[nH]c4ccccc43)CC2)cc1 (stereo not given), the inhibition was 103% (active). CC[N+]1(C)CCCC(OC(=O)C(O)(c2ccccc2)c2ccccc2)C1 (stereo not given) was tested, and the inhibition was 97.3% (active). With NC(=O)Nc1cccc(C(F)(F)F)c1 the inhibition was -7.02% (inactive). For CC(C)(C)[C@]1(O)C[C@@H]2OC(=O)C[C@@]23C(=O)O[C@@H]2OC(=O)[C@H](O)[C@]213, the inhibition was -3.8% (inactive). With CC1(C)C(c2ccccc2)=NC(c2cccnc2)=[N+]1[O-] the inhibition was -21% (inactive). In the case of Clc1ccc2nc3c(c(-c4ccccc4)c2c1)CNCC3, the inhibition is reported as 5.52% (inactive). CC1CCCN1CCC(C(N)=O)(c1ccccc1)c1ccccc1 (stereo not given) was tested, and the inhibition was 98.5% (active). For O=C(OCCN1CCOCC1)C1(c2ccccc2)CCCC1, the inhibition was 35.5% (active). With CCCCC(=O)N/N=C/c1c(O)n(CC)c(=S)n(CC)c1=O the inhibition was -7.53% (inactive). For CCN(CC)P(=O)(Oc1cccc(C)c1)N(CC)CC, the inhibition was -22.1% (inactive). With c1ccc(C(CN2CCCCC2)c2ccccc2)cc1 the inhibition was 50% (active). In the case of CCOP(=O)(OCC)C(NC(=O)NC)C(N)=O (stereo not given), the inhibition is reported as -7.67% (inactive). With O=C(NC1CCCCC1)N1Cc2cc(N3CCCCC3)ccc2-n2nncc2C1 the inhibition was 6.05% (inactive). For CCCCCCCCCCCCn1ccc(=N)cc1, the inhibition was 89.2% (active). With Cc1ccsc1C(=O)C1CCCN(Cc2ccc(O)cc2)C1 (stereo not given) the inhibition was 7.02% (inactive). COC(=O)C1=C(c2ccccc2)C[C@@H]2CC[C@H]1N2C(=O)N1CCCCC1 was tested, and the inhibition was -1.18% (inactive). CC1CCCCN1Cc1cccnc1 (stereo not given) was tested, and the inhibition was 3.5% (inactive). For CC(=NCc1ccc2c(c1)OCO2)c1c(O)[nH]c(=O)[nH]c1=O, the inhibition was -24.2% (inactive). In the case of CC(CC(C#N)(c1ccccc1)c1ccccc1)N1CCCCC1 (stereo not given), the inhibition is reported as 75.2% (active). With OC(CNC1CCCCC1)c1ccccc1 (stereo not given) the inhibition was -2.05% (inactive). With CCOC(=O)C1(Cc2ccc(Cl)cc2)CCN(C(C)CCn2cccn2)CC1 (stereo not given) the inhibition was 22.2% (inactive). With O=C(Cc1ccccc1)N1CCN(C2CCCCCC2)CC1 the inhibition was -0.63% (inactive). In the case of Cc1cc(=O)oc2c(C)c(OCC(=O)N3CCN(Cc4ccc5c(c4)OCO5)CC3)ccc12, the inhibition is reported as -1.03% (inactive). Cc1cc(OCc2cc(C(=O)O)oc2C)c2c3c(c(=O)oc2c1)CCCC3 was tested, and the inhibition was -3.16% (inactive). For COc1ccc(C(=O)C2CCCN(Cc3ccc(C)s3)C2)cc1OC (stereo not given), the inhibition was 52.6% (active). For COC1C(O)C(C)OC(OC2CCC3(C=O)C(CCC4C3CCC3(C)C(C5=CC(=O)OC5)CCC43O)C2)C1O (stereo not given), the inhibition was -8.54% (inactive). With COC(=O)C1=C(c2cccc(OCc3ccccc3)c2)C[C@@H]2CC[C@H]1N2C(=O)NNCc1ccccc1 the inhibition was 18.8% (inactive). With O=c1[nH]c2ccccc2n1C1CCN(C(c2ccccc2)c2nnnn2Cc2ccccc2)CC1 (stereo not given) the inhibition was -3.28% (inactive). In the case of CCOc1cccc(=NC2CCCCC2)c2c(C)[nH]c(C)c12, the inhibition is reported as -4.64% (inactive).
